KB-V1 MDR tox = qHTS assay for MDR1-selective chemotherapeutics: Primary screen using the drug-selected MDR subline cells KB-V1; KB-V1 MDR cells viability, CellTiter-Glo, 72 h; Potency, µM (doses to about 46.1 µM), most hits filed as cytotoxic; 400,000 compounds, 3.4% hits; AID 1347076, 2019; also: % is scaled to controls: 0 for no effect and ±100 for the full control effect; nearly all actives have a fitted effect of over 60% in size
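KB-V1 MDR subline cells in DMEM (phenol-red free, 10% FBS) exposed to compounds in qHTS concentration series for 72 h at 37 degrees C. Viability read by CellTiter-Glo luminescence; concentration-effect curves fitted after normalization and correction.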
SW480 rereplic = A quantitative high throughput screen for small molecules that induce DNA re-replication in SW480 colon adenocarcinoma cells; SW480 DNA re-replication, Hoechst DNA content imaging, 48 h; Potency, µM (top dose mostly 46.1 µM), for inactives: at the top dose re-replication activation, usual class: activators; 340,000 compounds, 1.8% hits; also: % of control where 0% means no effect; nearly all actives have a fitted effect of over 55% in size
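Per well, 250 cells were exposed to pinned compound for 48 hr. Nuclear DNA was visualised with Hoechst (40 min, 37 C) and total object intensity recorded by fluorescence scanning.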
HT1080-NT tox = qHTS for induction of synthetic lethality in tumor cells producing 2HG: qHTS for the HT-1080-NT fibrosarcoma cell line; 360,000 compounds, 1.6% hits; Potency, µM (series often up to 46.1 µM), without a hit: at the highest dose activity, negative = less viability, usual class: cytotoxic; HT-1080-NT fibrosarcoma viability, CellTiter-Glo ATP luminescence, 48 h;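 also: NT is the 2HG producing partner of a matched IDH1 knockdown line; 0% = DMSO-treated cells and -100% = media-only wells without cells; nearly all actives have a fitted effect of over 55% in size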
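Compounds were tested in concentration-response format on HT-1080-NT cells for 48 hours at 37 degrees C. Cell viability came from CellTiter-Glo luminescence; curves were classified by r2, response magnitude and activity.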
HT1080 IDH1KD tx = qHTS for induction of synthetic lethality in tumor cells producing 2HG: qHTS for the HT-1080-IDH1KD cell line; HT-1080 IDH1 knockdown viability, ATP luminescence, 48 h; 360,000 compounds, 2% hits; Potency, µM (doses to about 46.1 µM), inactives show at the top dose activity, negative = toxicity, actives largely listed as cytotoxic;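 also: 0% = DMSO wells and -100% = cell-free medium wells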
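Luminescent ATP read-out (CellTiter-Glo, 10 min at room temperature) after 48 h compound exposure at 37 °C gave viability of IDH1-knockdown HT-1080 cells. Activity was normalised to DMSO and cell-free wells, then fitted as concentration-response curves.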
MCF10A rereplic = A quantitative high throughput screen for small molecules that induce DNA re-replication in MCF 10a normal breast cells. 350,000 compounds, 2.9% hits. MCF 10A DNA re-replication, Hoechst nuclear intensity, 48 h. Potency, µM (highest dose often 46.1 µM), for the others: at the highest dose activity, positive = re-replication, actives largely listed as activators. AID 624296, 2012; also: % of control where 0% means no effect; nearly all actives have a fitted effect of over 50% in size
KB-3-1 tox = qHTS assay for MDR1-selective chemotherapeutics: Primary screen using the parental adenocarcinoma cell KB-3-1. Potency, µM (top dose mostly 46.1 µM), most hits filed as cytotoxic. AID 1347075, 2019. 400,000 compounds, 1.4% hits. KB-3-1 viability, CellTiter-Glo ATP luminescence, 72 h; also: % is scaled to controls: 0 for no effect and ±100 for the full control effect; nearly all actives have a fitted effect of over 60% in size
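KB-3-1 cells, DMEM (no phenol red) + 10% FBS; compound by pin transfer, 72 h, 37 °C. Readout: CellTiter-Glo luminescence after 10 min. Data normalized, curve-fitted.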
Starred values were filed as active, the others as inactive; i = inactive; ? = inconclusive; / = no result given; ! = a repeat was not active; [ ] = another dose, or the depositor's remark. Only some compounds are listed: those with a hit (about 8% of all), similar ones and a draw of the others. Calls follow the shape of the dose curve; as a rule, active = well fitted curve in the direction sought with a large enough effect; inconclusive = small, poorly fitted or top-dose-only effect, or another doubt; inactive = no such curve, though single readings can be large; an effect the other way counts as inactive or inconclusive. Potency is read from the fitted curve at half-maximal effect.

SMILES | KB-V1 MDR tox | SW480 rereplic | HT1080-NT tox | HT1080 IDH1KD tx | MCF10A rereplic | KB-3-1 tox
COc1ccc(N(Cc2cccs2)C(=O)c2ccccc2C)cc1 | ? | / | / | / | / | i
CCOC(=O)c1csc(NC(=O)COc2ccc(Cl)cc2Cl)n1 | 23µM* | -9% | 0% | -2% | 15% | i
CCOC(=O)c1ccc(NC(=O)CS(=O)(=O)Cc2nc(-c3ccc(C)cc3)oc2C)cc1 | i | / | / | / | / | i
N#Cc1c(OCC(=O)c2ccccc2)nc2c(c1-c1ccco1)CCc1ccccc1-2 | 8.2µM* | 11% | -15% | 2% | ? | i
CC(=O)Nc1sc(C)c(C)c1C(=O)OCC(=O)Nc1ccccc1 | i | -27% | 5%[9.24 µM] | -3% | ? | i
Cc1onc(-c2ccccc2Cl)c1C(=O)Nc1cccc(-c2nc3ncccn3c2C)c1 | 8.2µM* | 7% | -2% | -8% | ? | i
COc1ccc(C(=O)c2cn(CC(=O)Nc3ccc4c(c3)OCCO4)c3ccc(OC)cc3c2=O)cc1 | i | / | / | / | / | i
Cc1ccc(C)c(S(=O)(=O)NNC(=O)Nc2ccccc2Cl)c1 | i | 16% | 3% | -5% | 0% | i
CC1CCCN(CC(=O)Nc2ccc(S(=O)(=O)NC3CCCCC3)cc2)C1 (stereo not given) | ? | -1% | ? | ? | 16µM* | i
O=C(C1CCCN(S(=O)(=O)c2ccccc2)C1)N1CCCCCC1 (stereo not given) | i | 0.52µM*! | 0% | -1% | 29% | i
O=C(Nc1c2ccccc2nc2ccccc12)C(Cl)(Cl)Cl | i | ? | -20% | -3% | 13µM* | ?
COc1ccc(NC(=S)c2ccncc2)cc1 | 18µM* | ? | 12% | -8% | -45% | ?
CC(=O)N=c1c(C#N)cc2c(=O)n3cccc(C)c3nc2n1CCCOC(C)C | i | 21µM* | ? | 19% | ? | i
N=c1c(C(=O)NCc2ccco2)cc2c(=O)n3ccccc3nc2n1Cc1ccc(Cl)cc1 | ? | 9.2µM* | -3% | -20% | 2.3µM* | ?
Oc1c(C(c2ccccc2F)N2CCN(Cc3ccccc3)CC2)sc2nc(-c3ccco3)nn12 (stereo not given) | i | / | / | / | / | i
CCCN(CCC)CCNS(=O)(=O)c1ccc2c(c1)CCN2C(=O)C1CCC1 | ? | 12µM* | 9% | -1% | 2.6µM* | i
Cc1[nH]c2ccc(-c3nnc(SCC(=O)c4ccccc4F)o3)cc2c1C | 21µM* | 4% | -13% | -12% | 16µM* | i
CCCn1nnnc1NCc1ccccc1OCc1ccc(F)cc1 | ? | ? | 10% | 2% | 23µM* | i
O=C(Cc1ccc(Br)cc1)Nc1cccc(-c2cn3c(n2)SCC3)c1 | 8.2µM* | ? | -13% | ? | ? | ?
CCNc1nc(OC)nc(Oc2ccc(=O)n(-c3ccccc3)n2)n1 | i | -7% | 6% | 6% | 2% | i
CSc1ccccc1NC(=O)CSCc1ccc(Br)cc1 | 21µM* | -5% | 8% | 16% | 10% | i
CCn1c(=O)sc2cc(NC(=O)c3cccc(OC)c3)ccc21 | i | / | / | / | / | i
CSc1cccc(NC(=O)Cn2c3ncccc3c(=O)n2-c2ccc(C)cc2)c1 | i | / | / | / | / | i
CC(C)CCNC(=O)c1cccc(S(=O)(=O)N2CCc3ccccc32)c1 | i | 15% | -4% | -26% | 15% | i
COCCCn1c(=N)c(C(=O)NCc2ccc3c(c2)OCO3)cc2c(=O)n3ccccc3nc21 | ? | ? | -1% | 10% | 12% | i
SMILES | KB-V1 MDR tox | SW480 rereplic | HT1080-NT tox | HT1080 IDH1KD tx | MCF10A rereplic | KB-3-1 tox
CCCCC(=O)O[C@H]1CC[C@H]2[C@@H]3CCc4cc(O)ccc4[C@H]3CC[C@]12C | ? | 9% | 21µM* | ? | 24% | ?
O=C(c1ccccc1)c1c[nH]cc1-c1ccccc1 | i | -6% | 4% | -15% | 4% | i
COc1ccc(C2(CNC(=O)C(=O)Nc3ccc(F)cc3)CCCC2)cc1OC | i | / | / | / | / | ?
O=C1C=CC2C(c3ccc4c(c3)OCO4)CC1N2Cc1ccccc1 (stereo not given) | ? | 4% | -19% | -20% | ? | 9.2µM*
COc1ccccc1C(=O)COC(=O)c1ccccc1OCC(=O)Nc1ccc(SC(F)F)cc1 | i | -1% | 0% | -15% | -1% | i
Cc1ccccc1N(C(=O)Cc1c[nH]c2ccccc12)C(C(=O)NC1CCCCC1)c1ccco1 (stereo not given) | ? | -6% | ? | ? | ? | i
CCn1ccc2cc(S(=O)(=O)N3CCCN(C(=O)NCC(=O)OC)CC3)ccc21 | i | / | / | / | / | i
CC(/C=C1\SC(=Nc2cccnc2)NC1=O)=C\c1ccccc1 | 8.2µM* | 22%[9.22 µM] | -16% | 0% | 1.6µM* | 16µM*
O=C(C[n+]1ccccc1Cl)c1cccc([N+](=O)[O-])c1 | i | / | / | / | / | i
Cc1cc(C)nc(N/N=C/c2ccccc2)n1 | i | -5% | 8% | -1% | 2% | i
C(=N\n1cnnc1)/c1cccc2ccccc12 | 10µM* | -5% | -1% | -2% | 2% | ?
